Experimental data as given in the supplement of paper PMC12636033.
± gives the standard deviation of the averaged measurements. In all, about 33,000 sequences were measured (“E-score (rank enrichment, -0.5 to 0.5)”: median about -0.0028, highest 2% from about 0.23 on). Shown is part of a subset that was picked to be rich in the highest values.

System: 2Sb-muMax20 (muMax20 with two 1,3-bis(methyl)benzene Cys staples, A13C/A17C and Q88C/A92C, C-terminal Lys)
Test: PBM 8-mer E-score (E-score (rank enrichment, -0.5 to 0.5)); higher = stronger preferential binding
Method: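 Protein binding microarray (universal PBM chip covering all 10-mers in fixed probe flanks) with chemically synthesized human Max(13-93) bHLH-LZ analogs (not full-length Max) bearing noncanonical residues (hArg, Tha, Aib, Nle at 65) and aromatic Cys staples. Read-out per 8-mer (and its reverse complement): E-score (rank-based enrichment, -0.5 to 0.5) and Z-score of median probe intensity.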

Sequence | PBM 8-mer E-score
TAATTATA | 0.262 ± 0.03
AATATTAC | 0.26 ± 0.0093
CCTAAAGC | 0.0284 ± 0.038
CCGAGAGG | -0.225 ± 0.049
TAGTGGGA | 0.038 ± 0.0028
CTGTACAA | 0.0289 ± 0.12
CAGCCCAA | 0.0925 ± 0.0081
ATTCCGCC | 0.107 ± 0.039
AATAATAC | 0.0444 ± 0.028
ATACAGTC | -0.00634 ± 0.095
ACATGGGA | 0.0654 ± 0.083
CGTTTCTC | -0.0396 ± 0.11
GGAATGCA | 0.038 ± 0.021
GCACCCCA | 0.24 ± 0.031
CCGCTGTA | -0.00727 ± 0.018
ACGCTGAC | -0.0415 ± 0.018
ATGTTTAC | 0.195 ± 0.0024
GTAATTGA | 0.0929 ± 0.019
GTGCTAAC | -0.0619 ± 0.0065
AAACGACT | 0.24 ± 0.023
GCATATGC | 0.259 ± 0.011
CCCCAACA | 0.256 ± 0.061
TCCCTGCA | 0.0481 ± 0.0088
AAGGTCTA | -0.00279 ± 0.068
ACAGTCAC | 0.0067 ± 0.018

Sequence | PBM 8-mer E-score
GGGGATAA | 0.234 ± 0.063
CAATTATA | 0.115 ± 0.045
AATACGCA | 0.251 ± 0.0039
AAGCGCTT | 0.309 ± 0.011
GGAATGCC | -0.081 ± 0.011
GTGCGCAC | 0.157 ± 0.1
GCGCCCCA | 0.0563 ± 0.082
ACGGAAGA | -0.0282 ± 0.0086
CACCTATA | 0.232 ± 0.056
AGACAATC | 0.113 ± 0.029
ATGCATTA | 0.311 ± 0.01
CACAGTAG | -0.0155 ± 0.0072
CACACCTA | 0.251 ± 0.023
GAGCAATC | -0.0835 ± 0.0098
ATGTAGAG | 0.0764 ± 0.027
ATAGGTAA | 0.0236 ± 0.0059
GCCCCACA | 0.156 ± 0.1
AATGCATC | 0.174 ± 0.028
GCCACAAA | 0.0853 ± 0.099
ACCGGCTA | -0.152 ± 0.016
AAGCCGTG | -0.228 ± 0.057
ACTATAGG | -0.00711 ± 0.032
ATACAAAC | 0.182 ± 0.056
CAGTCCTC | 0.00033 ± 0.011
TGAAGAAA | -0.0313 ± 0.065

Sequence | PBM 8-mer E-score
CAAAAACA | 0.00439 ± 0.066
CTTTTGTA | 0.136 ± 0.035
GAAACATA | 0.268 ± 0.048
ATATGGGG | 0.255 ± 0.0087
AGCTTCTA | -0.0235 ± 0.043
AATAGCAC | 0.0775 ± 0.071
GTTAATGA | 0.148 ± 0.06
GTTCAGGA | -0.184 ± 0.021
GCACGTGC | 0.4793 ± 0.0038
CCCACCCA | 0.387 ± 0.029
CCATACAA | 0.115 ± 0.024
ATGGCCAT | 0.238 ± 0.048
CCAAGCAA | 0.0514 ± 0.029
TCTAGTCA | 0.105 ± 0.035
CTTGGCGC | -0.0178 ± 0.027
ACAATCTC | 0.149 ± 0.018
AAAGCATG | 0.181 ± 0.039
CATCCTGG | -0.145 ± 0.035
CAAACGGA | -0.0945 ± 0.0024
ACCTATAT | 0.233 ± 0.0084
ACTGGTGC | -0.0379 ± 0.026
ATATATGC | 0.196 ± 0.029
AGAACACG | 0.104 ± 0.028
AGGTCCGA | -0.128 ± 0.028
AAAAGCTC | -0.0474 ± 0.048

Sequence | PBM 8-mer E-score
AAATTATC | 0.107 ± 0.0057
AACCGTAT | -0.0505 ± 0.036
TCCCCTAA | 0.196 ± 0.03
ATCTTAAC | 0.0878 ± 0.048
AGCACGTA | 0.128 ± 0.038
ATATAAAT | 0.2095 ± 0.00022
ATAATCAA | 0.0744 ± 0.015
ACGTTTAG | 0.0678 ± 0.079
GATATTAC | 0.187 ± 0.088
AAAGAGGG | 0.0479 ± 0.037
AGCTTCTG | -0.127 ± 0.071
AATATACA | 0.264 ± 0.02
AGGTGCAG | -0.176 ± 0.029
CGCCCTCC | 0.0189 ± 0.097
ATATATAA | 0.221 ± 0.099
CCATCGCG | 0.124 ± 0.044
AGTGTTGG | 0.043 ± 0.048
AATAAATA | 0.0902 ± 0.023
ATCATAAA | 0.000625 ± 0.011
GTATAAAC | 0.186 ± 0.0026
AGTGCGAC | -0.0265 ± 0.057
AATACAAG | 0.243 ± 0.066
CAGGAGAA | 0.107 ± 0.037
GCCCACCC | 0.359 ± 0.045
GATCGAGA | -0.0884 ± 0.04

Sequence | PBM 8-mer E-score
ACACGAGA | -0.125 ± 0.065
GATTCATA | 0.178 ± 0.02
AGTGGGAG | -0.0115 ± 0.017
CCCACTCC | 0.241 ± 0.017
CGCTACCC | -0.0659 ± 0.038
AGCGCAAC | -0.0193 ± 0.035
TCACGGGA | -0.0219 ± 0.047
AAGTGGGC | 0.0223 ± 0.023
ACATACAT | 0.273 ± 0.025
ACCAACTA | 0.0506 ± 0.082
ATATAACA | 0.126 ± 0.0091
AACATGGA | -0.00271 ± 0.005
AAGGGTTG | 0.0938 ± 0.044
TAGACGAA | -0.053 ± 0.022
CTGGACAC | -0.2589 ± 0.0024
GCCATCAC | -0.154 ± 0.0083
GGAATGTA | 0.0875 ± 0.012
AACCGTGC | -0.0303 ± 0.0035
ATGAATGA | 0.181 ± 0.035
AGGTGCGG | 0.0251 ± 0.022
ATCTGTCA | 0.236 ± 0.0051
TGTGCACA | -0.0483 ± 0.071
AACATACT | 0.1 ± 0.032
AGGCGGGA | 0.08088 ± 0.00027
AAGAATCG | 0.202 ± 0.011

Sequence | PBM 8-mer E-score
GACATATA | 0.0756 ± 0.061
AACATGCA | 0.203 ± 0.011
AGTGGGGG | 0.085 ± 0.077
ACATGTGG | 0.246 ± 0.04
ATATAATA | 0.274 ± 0.044
CAGAGAGA | -0.0625 ± 0.011
AGATGAAT | 0.17 ± 0.0036
CTTGTTTC | 0.169 ± 0.026
ACGTCAAA | 0.148 ± 0.052
GCCACCGA | -0.191 ± 0.0059
CCACCCCG | 0.0359 ± 0.026
ACTCCCCT | 0.266 ± 0.028
ACGAATGG | 0.073 ± 0.041
CCCACTAA | 0.177 ± 0.014
CGCATGCG | 0.279 ± 0.067
CCAACGTA | -0.0251 ± 0.052
CGGCTAAC | -0.13 ± 0.011
AGGCCGCG | -0.113 ± 0.078
AACGTGTA | 0.0661 ± 0.014
GCTGGCGA | -0.207 ± 0.015
CTCCCGCA | 0.0448 ± 0.016
AGACGTAC | -0.0467 ± 0.078
GTTCGCTA | -0.0331 ± 0.033
CTTACTAC | 0.202 ± 0.032
GATGACCC | -0.157 ± 0.019

Sequence | PBM 8-mer E-score
GATGTATA | 0.0803 ± 0.029
AGTTGGGG | 0.235 ± 0.015
AACAACAC | 0.2764 ± 0.0019
ACCCCTCA | 0.307 ± 0.0085
AACTGTGA | -0.0892 ± 0.026
AGGTAGCG | -0.0415 ± 0.0036
CATGTACA | 0.125 ± 0.1
GAAGGTAA | 0.0664 ± 0.084
AATGAAGA | 0.0161 ± 0.012
AGTTAACA | 0.138 ± 0.09
ACCTCGAC | -0.178 ± 0.084
GACTACTA | 0.123 ± 0.086
GGCCACAC | -0.0997 ± 0.082
GGGTGGGA | 0.314 ± 0.026
CCAAGAAC | 0.098 ± 0.03
AAAGGGCT | 0.0103 ± 0.021
GAAGGCGC | -0.0372 ± 0.063
AATGAAGG | 0.0344 ± 0.037
TAACGCGA | 0.0123 ± 0.0097
AGTCGCCC | -0.0113 ± 0.15
CTCCCCAC | 0.292 ± 0.041
ATAAACAC | 0.0999 ± 0.056
CGCTTGTA | 0.123 ± 0.13
ACGGGAAT | -0.08 ± 0.016
ATGCAATA | 0.269 ± 0.021

Sequence | PBM 8-mer E-score
TATAGGGA | -0.0259 ± 0.048
AGCATTAC | -0.0652 ± 0.011
CATTTCCG | -0.0659 ± 0.0054
AATTTGTA | 0.0698 ± 0.0044
CGTAGCAA | -0.0306 ± 0.0061
CCGCCCGG | -0.235 ± 0.023
GATTATTA | 0.1 ± 0.071
CCCCTAAA | 0.0345 ± 0.052
GGAGAGAA | -0.0248 ± 0.093
ATAAGTAC | 0.236 ± 0.016
CCATCATA | 0.155 ± 0.017
CCAAATGG | -0.0949 ± 0.091
GTAGGGTA | 0.266 ± 0.013
ACGCGGCA | -0.1504 ± 0.0011
CAGCCATC | 0.0539 ± 0.04
CCGTATGA | -0.0951 ± 0.073
GAAGTTTA | -0.0783 ± 0.12
CATGCATA | 0.177 ± 0.0083
AGCGTGGC | -0.119 ± 0.04
ACAGGACA | -0.0877 ± 0.075
CCCACGCC | -0.189 ± 0.095
TACAAATA | 0.166 ± 0.013
TCAGCCGA | -0.258 ± 0.094
ACCCTCTG | -0.181 ± 0.025
AACACTAG | 0.193 ± 0.0046

Sequence | PBM 8-mer E-score
TAAACTAA | 0.233 ± 0.028
ATTGTTTG | 0.106 ± 0.05
ACTACATG | 0.123 ± 0.031
ACCCCGAT | 0.136 ± 0.042
GTGTATTA | 0.244 ± 0.061
ACCTTTCC | 0.0327 ± 0.034
GTACAACA | 0.159 ± 0.0065
GACATGTA | 0.147 ± 0.021
CATGCAAC | 0.247 ± 0.027
TGTTTCAA | 0.13 ± 0.063
AATAAATT | 0.271 ± 0.019
AAATCTGG | -0.19725 ± 4.2e-05
TCATCAAA | -0.124 ± 0.034
AGACAATA | 0.242 ± 0.082
GATAACCA | 0.25 ± 0.0028
ATATTCAC | 0.193 ± 0.047
AAACATAG | 0.0193 ± 0.016
AATTGAAT | 0.229 ± 0.021
ACATTGAT | 0.105 ± 0.0059
CCTCCCCC | -0.17 ± 0.14
CAACCTTG | -0.0156 ± 0.0055
CCGTGCAC | 0.126 ± 0.009
CGAGGCCC | -0.00116 ± 0.04
